Measurements as given in PubChem BioAssay (NCATS).
Records with an inconclusive call do not appear. A call without a number means that no potency is given here. Active and inactive are the calls of the source. Unless noted, the call rests on the fitted dose curve; in most records, active means well fitted curve in the direction sought with a large enough effect; inconclusive means small, poorly fitted or top-dose-only effect, or another doubt; inactive means no such curve, though single readings can be large; an effect the other way counts as inactive or inconclusive.

Legend:
[1] = biological target: Cytochrome P450 3A4 (Homo sapiens) (UniProt P08684); experiment: qHTS Assay for Inhibitors and Substrates of Cytochrome P450 3A4 (AID 884); further: nearly all actives have a fitted effect of over 50% in size; further: potency means the concentration at half of the fitted maximal effect
Outline: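 20 nM human CYP3A4 with 25 uM Luciferin-PPXE (at KM) in 200 mM KPO4, preincubated 10 min with compound; NADPH regeneration started a 60 min RT reaction. Luciferin detected by luminescence, normalized to 57 uM ketoconazole as full inhibition.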

[2] = biological target: Cytochrome P450 3A4 (Homo sapiens) (UniProt P08684); experiment: qHTS Assay for Activators of Cytochrome P450 3A4 (AID 885); further: nearly all actives have a fitted effect of over 65% in size
Outline: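 Quantitative HTS format: compounds preincubated with 20nM human CYP3A4 and Luciferin-PPXE substrate at KM, reaction started by NADPH regeneration, stopped after 60 min, luciferase luminescence read 20 min later.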

[3] = Confirmation and Secondary Assay for Modulators of Hemoglobin Beta Chain Splicing at IVS2 705 locus (AID 930);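 further: HeLa cells stably expressing the EGFP-705 splicing reporter; GFP fluorescence per well restored by corrected splicing of the IVS2-705 intron in EGFP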
Outline: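 Fluorescence gain (488 nm laser, 500-520 nm PMT) reflects restored correct splicing of a mutant IVS2-705 intron inside EGFP in stably transfected HeLa cells after 2-day compound treatment.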

[4] = qHTS Assay for Lipid Storage Modulators (AID 1519; calls by dose curve; further: potency means the concentration at half of the fitted maximal effect); details: Drosophila S3 cells, BODIPY lipid droplet/cell ratio, laser cytometry, cells loaded with oleic acid; for activity change, negative = inhibition: at 57.5 µM (top of the series)
Outline: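 Cells seeded at 5,000 per well were treated with compounds over a concentration series and loaded with oleic acid (400 uM, as added). Lipid droplet fluorescence (488 nm excitation, 500-530 nm channel) was read by laser-scanning cytometry and normalized to 20 uM Triacsin C.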

[5] = biological target: Ubiquitin carboxyl-terminal hydrolase 1 (Homo sapiens) (UniProt O94782); experiment: Inhibitors of USP1/UAF1: Pilot qHTS (AID 504865); further: nearly all actives have a fitted effect of over 35% in size; further: potency means the concentration at half of the fitted maximal effect;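 on activity change, negative = inhibition: rhodamine fluorescence freed from ubiquitin-rhodamine substrate followed over time; top concentration of the series differs between compounds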
Outline: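 1nM USP1/UAF1 + cpd, 15 min RT; start w/ Ub-Rho 150nM final; kinetic FL 480/540 nm, 6 reads q60 s. Buffer 50mM HEPES pH 7.8, 0.5mM EDTA, 1mM TCEP, 0.01% Tween-20, 0.1 mg/ml BSA.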

[6] = biological target: Rap guanine nucleotide exchange factor 3 (Homo sapiens) (UniProt O95398); experiment: Confirmatory qHTS for agonist of cAMP-regulated guanine nucleotide exchange factor 3 (EPAC1) (AID 1645881);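 further: EPAC1 catalysed release of BODIPY-GDP from Rap1B seen as fluorescence loss; nearly all actives have a fitted effect of over 75% in size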
[7] = biological target: Rap guanine nucleotide exchange factor 4 (Homo sapiens) (UniProt Q8WZA2); experiment: Confirmatory qHTS for agonist of cAMP-regulated guanine nucleotide exchange factor 4 (EPAC2) (AID 1645884);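 further: nucleotide exchange releases bodipy-GDP from Rap1 and this lowers its fluorescence; nearly all actives have a fitted effect of over 65% in size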
[8] = Confirmation and Secondary Assay for Modulators of Hemoglobin Beta Chain Splicing at IVS2 654 locus (AID 910);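 further: per-well total GFP intensity by laser scanning cytometry after 2-day treatment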
Outline: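 HeLa cells stably carrying EGFP interrupted by mutant beta-globin IVS2-654 intron (CMV-driven) were treated with compound for 2 days at 37C; corrected splicing was scored as total peak GFP intensity per well (488 nm excitation, 500-520 nm emission).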

[9] = biological target: Lysosomal acid glucosylceramidase (Homo sapiens) (UniProt P04062); experiment: Glucocerebrosidase-p2 (AID 348; in the data active means potency below about 10 µM; further: potency means the concentration at half of the fitted maximal effect); details: purified GBA, blue fluorogenic substrate, 40 min
Outline: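 Compounds titrated from 0.6 nM upwards against 0.2 nM enzyme in pH 5.9 citric acid/KH2PO4, taurocholate, tween-20; blue fluorogenic substrate 80 uM, 40 min room temperature, stopped and read Ex 365/Em 440 for AC50.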

[10] = AP1 Signaling Pathway (AID 357; active means well fitted curve in either direction with a large enough effect, not every such curve was filed as active); details: ME-180 AP-1-bla reporter, EGF-induced, beta-lactamase ratio, 5 h; at 7.69 µM (top of the series) unless noted
Outline: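 ME-180 cells with beta-lactamase reporter under AP-1 response element, stimulated with EC50 EGF; compounds tested in titration series, 5 h at 37 °C. CCF4 substrate added 2.5 h at room temperature; 460/530 nm emission ratio gave %activity and AC50.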

[11] = biological target: Cytochrome P450 1A2 (Homo sapiens) (UniProt P05177); experiment: p450-cyp1a2 (AID 410; calls by dose curve; further: potency means the concentration at half of the fitted maximal effect)
Outline: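 Inhibition was calculated relative to 57 uM furafylline (full inhibition). The reaction used human CYP1A2 at 20nM with Luciferin-ME at its Km, 100uM, driven by an NADPH-regenerating system for 60 min at room temperature.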

[12] = NFAT Signaling Pathway (AID 444; active means well fitted curve in either direction with a large enough effect, not every such curve was filed as active;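 further: carbachol stimulus at about its EC50 of 1 µM final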); details: Jurkat NFAT-bla M1, carbachol, beta-lactamase ratio, 5 h; at 7.69 µM (top of the series) unless noted
Outline: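 Jurkat cells carrying an NFAT-driven β-lactamase reporter and co-transfected muscarinic M1 receptor were treated with compound plus carbachol (1 uM final, an EC50 level) for 5 h at 37 °C. CCF4 loading followed for 1 h at RT; 460/530 nm ratio gave %activity.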

[13] = Stat Signaling Pathway (AID 446; active means well fitted curve in either direction with a large enough effect, not every such curve was filed as active;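 further: ME-180 cervical cancer cells given 40 pM IL-6 alongside compound; SIE-controlled beta-lactamase reporter measured as 460/530 nm FRET emission ratio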); details: ME-180 (cervical carcinoma) SIE beta-lactamase reporter, IL-6 stimulated, 5 h; at 7.69 µM (top of the series) unless noted
Outline: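 IL-6/STAT signaling read in ME-180 cells via an SIE beta-lactamase reporter. Stimulus was 40 pM IL-6 (its AC50) for 5 hrs, so both activation and inhibition register.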

[14] = biological target: Glucocorticoid receptor (Homo sapiens) (UniProt P04150); experiment: GR-GFP Redistribution (AID 450;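 active means compounds whose dose series gives a full or clear partial fitted curve of increased nuclear translocation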; further: potency means the concentration at half of the fitted maximal effect); details: U2OS GR-GFP nuclear translocation, laser cytometry, 2 h
[15] = biological target: Glucocorticoid receptor (Homo sapiens) (UniProt P04150); experiment: GR-EFC Redistribution (AID 451; calls by dose curve; further: potency means the concentration at half of the fitted maximal effect); details: CHO-K1 GR-EFC translocation, beta-gal luminescence, 2 h
Outline: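 CHO-K1 cells stably expressing nuclear-localized β-gal enzyme acceptor and GR fused C-terminally to the enzyme donor fragment; ligand-driven nuclear translocation restores β-gal by complementation. Compounds titrated up to 46 uM final, 2 h at 37 °C; luminescence read.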

[16] = biological target: Mitogen-activated protein kinase 10 (Mus musculus) (UniProt Q61831); experiment: JNK3 AlphaScreen Assay (AID 530; active means well fitted curve in either direction with a large enough effect, not every such curve was filed as active;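 further: kinase came from lysate of stimulated human HepG2 cells; signal reports phosphorylation of biotinylated GST-cJun 1-79 at Ser73 with 10 µM ATP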)
Outline: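 JNK3 came from HepG2 lysates pre-activated with IL-1beta and TNF-alpha and phosphorylated biotinylated GST-cJun (1-79) at 10 uM ATP, pH 7.6, room temperature. Compounds were titrated. AlphaScreen signal used anti-phospho-cJun (Ser73) antibody.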

[17] = measured here: cell count channel max response
[18] = measured here: lipid channel max response

Sequence of Cytochrome P450 3A4 (Homo sapiens) (P08684 whole entry, looked up): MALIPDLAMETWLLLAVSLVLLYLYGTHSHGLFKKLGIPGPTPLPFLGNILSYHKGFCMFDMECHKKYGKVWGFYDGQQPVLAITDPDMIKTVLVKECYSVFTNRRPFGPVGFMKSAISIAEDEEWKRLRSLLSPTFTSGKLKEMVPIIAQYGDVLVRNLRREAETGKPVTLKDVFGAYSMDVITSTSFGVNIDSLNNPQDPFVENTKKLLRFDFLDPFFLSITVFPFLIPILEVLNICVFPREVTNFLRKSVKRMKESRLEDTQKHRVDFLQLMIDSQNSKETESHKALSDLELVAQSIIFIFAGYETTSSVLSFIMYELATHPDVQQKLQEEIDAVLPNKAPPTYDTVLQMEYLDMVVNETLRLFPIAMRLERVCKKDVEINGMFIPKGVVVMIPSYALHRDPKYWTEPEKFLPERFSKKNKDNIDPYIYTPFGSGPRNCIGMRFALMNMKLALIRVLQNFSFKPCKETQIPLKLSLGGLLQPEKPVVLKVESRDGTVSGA
Sequence of Ubiquitin carboxyl-terminal hydrolase 1 (Homo sapiens) (O94782 whole entry, looked up): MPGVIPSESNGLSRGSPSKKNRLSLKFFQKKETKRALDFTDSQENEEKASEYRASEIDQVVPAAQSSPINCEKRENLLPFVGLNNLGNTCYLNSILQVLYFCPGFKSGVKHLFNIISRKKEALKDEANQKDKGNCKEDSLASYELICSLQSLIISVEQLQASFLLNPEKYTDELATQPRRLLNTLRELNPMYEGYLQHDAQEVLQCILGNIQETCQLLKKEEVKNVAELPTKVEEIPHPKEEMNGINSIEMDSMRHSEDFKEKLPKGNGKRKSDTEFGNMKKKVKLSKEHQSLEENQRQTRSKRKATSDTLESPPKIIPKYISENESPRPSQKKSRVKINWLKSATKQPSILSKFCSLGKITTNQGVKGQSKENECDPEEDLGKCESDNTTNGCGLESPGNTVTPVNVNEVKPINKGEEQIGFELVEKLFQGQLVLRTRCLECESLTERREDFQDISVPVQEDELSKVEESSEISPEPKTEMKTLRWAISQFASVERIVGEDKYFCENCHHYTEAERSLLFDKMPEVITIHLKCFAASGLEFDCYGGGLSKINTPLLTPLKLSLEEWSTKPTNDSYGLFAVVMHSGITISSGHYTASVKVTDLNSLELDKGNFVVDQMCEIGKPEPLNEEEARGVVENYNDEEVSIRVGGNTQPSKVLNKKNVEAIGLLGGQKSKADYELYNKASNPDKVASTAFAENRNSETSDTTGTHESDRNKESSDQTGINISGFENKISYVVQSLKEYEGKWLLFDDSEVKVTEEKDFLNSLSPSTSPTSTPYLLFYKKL
Sequence of Rap guanine nucleotide exchange factor 4 (Homo sapiens) (Q8WZA2 whole entry, looked up): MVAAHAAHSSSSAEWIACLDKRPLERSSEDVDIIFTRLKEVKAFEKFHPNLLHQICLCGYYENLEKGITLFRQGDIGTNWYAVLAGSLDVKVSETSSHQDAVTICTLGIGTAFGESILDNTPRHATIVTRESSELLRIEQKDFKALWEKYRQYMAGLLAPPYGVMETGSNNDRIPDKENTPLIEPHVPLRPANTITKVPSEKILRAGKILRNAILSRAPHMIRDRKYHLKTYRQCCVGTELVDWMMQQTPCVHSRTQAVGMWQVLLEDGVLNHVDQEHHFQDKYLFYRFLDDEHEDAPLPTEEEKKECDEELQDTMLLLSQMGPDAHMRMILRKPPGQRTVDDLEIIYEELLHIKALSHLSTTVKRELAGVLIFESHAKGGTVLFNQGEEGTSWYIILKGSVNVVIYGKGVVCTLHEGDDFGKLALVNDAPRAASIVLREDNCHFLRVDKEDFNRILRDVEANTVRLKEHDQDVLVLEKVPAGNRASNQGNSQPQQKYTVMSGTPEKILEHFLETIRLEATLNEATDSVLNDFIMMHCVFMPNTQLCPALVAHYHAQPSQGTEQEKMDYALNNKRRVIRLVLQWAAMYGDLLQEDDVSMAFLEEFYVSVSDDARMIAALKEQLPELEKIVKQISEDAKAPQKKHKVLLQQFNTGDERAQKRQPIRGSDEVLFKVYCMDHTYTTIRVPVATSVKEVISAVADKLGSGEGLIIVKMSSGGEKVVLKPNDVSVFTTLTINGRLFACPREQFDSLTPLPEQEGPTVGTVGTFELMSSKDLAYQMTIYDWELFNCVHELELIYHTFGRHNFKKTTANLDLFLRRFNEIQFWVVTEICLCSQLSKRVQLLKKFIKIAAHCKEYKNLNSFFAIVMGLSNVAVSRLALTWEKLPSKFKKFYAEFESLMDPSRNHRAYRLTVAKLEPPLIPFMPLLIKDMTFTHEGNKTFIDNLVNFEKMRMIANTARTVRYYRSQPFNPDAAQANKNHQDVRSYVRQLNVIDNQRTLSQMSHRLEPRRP
Sequence of Rap guanine nucleotide exchange factor 3 (Homo sapiens) (O95398 whole entry, looked up): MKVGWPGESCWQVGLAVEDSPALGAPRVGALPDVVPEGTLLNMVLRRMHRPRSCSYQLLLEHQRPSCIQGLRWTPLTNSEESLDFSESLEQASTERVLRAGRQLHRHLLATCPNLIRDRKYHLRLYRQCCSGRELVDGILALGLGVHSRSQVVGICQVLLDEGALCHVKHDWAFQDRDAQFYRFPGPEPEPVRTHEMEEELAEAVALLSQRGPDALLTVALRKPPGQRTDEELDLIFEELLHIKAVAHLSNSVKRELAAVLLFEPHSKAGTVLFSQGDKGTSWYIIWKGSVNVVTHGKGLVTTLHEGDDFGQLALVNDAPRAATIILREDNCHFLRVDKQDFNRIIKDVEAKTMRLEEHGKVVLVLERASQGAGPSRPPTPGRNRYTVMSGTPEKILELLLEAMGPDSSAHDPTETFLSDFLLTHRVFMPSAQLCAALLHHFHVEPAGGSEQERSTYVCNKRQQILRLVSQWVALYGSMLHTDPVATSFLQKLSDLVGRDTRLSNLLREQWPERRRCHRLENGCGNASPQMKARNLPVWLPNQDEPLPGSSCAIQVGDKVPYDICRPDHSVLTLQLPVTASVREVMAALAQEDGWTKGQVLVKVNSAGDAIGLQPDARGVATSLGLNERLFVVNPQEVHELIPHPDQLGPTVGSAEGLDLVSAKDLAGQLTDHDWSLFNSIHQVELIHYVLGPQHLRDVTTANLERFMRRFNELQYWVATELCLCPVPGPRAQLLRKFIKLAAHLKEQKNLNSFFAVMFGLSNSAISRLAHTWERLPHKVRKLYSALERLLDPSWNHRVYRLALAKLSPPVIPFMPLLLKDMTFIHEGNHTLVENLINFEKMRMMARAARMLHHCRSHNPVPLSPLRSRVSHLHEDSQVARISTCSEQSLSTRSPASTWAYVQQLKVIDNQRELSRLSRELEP
Sequence of Glucocorticoid receptor (Homo sapiens) (P04150 whole entry, looked up, the tested form may be a part): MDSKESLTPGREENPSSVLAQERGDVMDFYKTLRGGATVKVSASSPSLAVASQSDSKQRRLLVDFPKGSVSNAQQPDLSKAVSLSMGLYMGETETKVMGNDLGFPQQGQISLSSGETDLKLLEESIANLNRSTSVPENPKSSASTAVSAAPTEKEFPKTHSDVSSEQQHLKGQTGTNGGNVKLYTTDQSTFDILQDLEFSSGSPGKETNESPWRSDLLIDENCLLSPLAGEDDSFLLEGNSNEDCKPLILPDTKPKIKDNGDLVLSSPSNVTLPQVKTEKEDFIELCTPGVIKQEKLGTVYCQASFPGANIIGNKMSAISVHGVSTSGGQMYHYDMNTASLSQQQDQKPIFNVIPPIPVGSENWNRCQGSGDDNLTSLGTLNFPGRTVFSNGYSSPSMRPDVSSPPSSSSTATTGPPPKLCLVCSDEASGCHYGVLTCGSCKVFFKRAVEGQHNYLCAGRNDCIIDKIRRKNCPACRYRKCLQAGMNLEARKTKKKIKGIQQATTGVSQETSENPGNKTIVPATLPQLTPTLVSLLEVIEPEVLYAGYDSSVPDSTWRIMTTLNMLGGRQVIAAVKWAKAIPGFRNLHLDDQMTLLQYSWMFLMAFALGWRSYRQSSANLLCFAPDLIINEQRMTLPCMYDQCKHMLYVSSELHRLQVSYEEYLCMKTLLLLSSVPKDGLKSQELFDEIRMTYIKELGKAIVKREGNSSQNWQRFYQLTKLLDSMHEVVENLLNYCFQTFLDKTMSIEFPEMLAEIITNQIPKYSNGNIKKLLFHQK
Sequence of Lysosomal acid glucosylceramidase (Homo sapiens) (P04062 whole entry, looked up): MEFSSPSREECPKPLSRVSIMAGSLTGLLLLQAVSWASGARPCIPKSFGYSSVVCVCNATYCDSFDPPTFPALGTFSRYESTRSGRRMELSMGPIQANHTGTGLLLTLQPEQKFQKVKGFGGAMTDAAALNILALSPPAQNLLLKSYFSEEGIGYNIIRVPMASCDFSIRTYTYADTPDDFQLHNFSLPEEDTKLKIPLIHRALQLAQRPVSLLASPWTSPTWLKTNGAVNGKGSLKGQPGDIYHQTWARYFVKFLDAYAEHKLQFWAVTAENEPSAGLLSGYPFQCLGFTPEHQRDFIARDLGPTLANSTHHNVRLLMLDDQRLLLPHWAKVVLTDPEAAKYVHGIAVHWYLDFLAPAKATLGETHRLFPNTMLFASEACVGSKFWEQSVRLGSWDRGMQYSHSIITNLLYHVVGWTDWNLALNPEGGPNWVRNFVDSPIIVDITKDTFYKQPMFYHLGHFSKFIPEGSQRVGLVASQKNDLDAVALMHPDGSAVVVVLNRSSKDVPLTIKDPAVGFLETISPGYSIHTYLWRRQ
Sequence of Cytochrome P450 1A2 (Homo sapiens) (P05177 whole entry, looked up): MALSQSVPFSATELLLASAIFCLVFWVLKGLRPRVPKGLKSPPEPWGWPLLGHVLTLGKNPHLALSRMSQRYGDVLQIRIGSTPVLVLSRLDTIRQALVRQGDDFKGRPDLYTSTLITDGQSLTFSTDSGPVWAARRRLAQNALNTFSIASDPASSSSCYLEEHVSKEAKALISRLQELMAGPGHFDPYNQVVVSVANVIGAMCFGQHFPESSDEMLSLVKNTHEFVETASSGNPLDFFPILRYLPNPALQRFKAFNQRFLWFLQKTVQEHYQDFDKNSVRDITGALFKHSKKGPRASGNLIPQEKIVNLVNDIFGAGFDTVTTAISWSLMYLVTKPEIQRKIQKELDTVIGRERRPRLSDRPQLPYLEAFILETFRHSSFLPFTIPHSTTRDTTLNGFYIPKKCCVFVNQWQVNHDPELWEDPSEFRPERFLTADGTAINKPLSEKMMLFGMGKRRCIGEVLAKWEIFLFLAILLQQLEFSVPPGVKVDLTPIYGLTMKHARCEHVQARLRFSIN

In the case of `COC(=O)c1c(OC)cc2c(c1C)Oc1c(Cl)c(O)c(Cl)c(C)c1C(=O)O2`, the Potency [1] is reported as 1.58 µM (active), the Potency [2] is reported as “inactive” and the outcome [3] is reported as “inactive”. For the same compound, the activity change, negative = inhibition [4] was 6.08% (inactive), the max response [4, 17] was -4.22% and the max response [4, 18] was -5.08%. For the same compound, the Potency [5] was 56.2 µM (active), the Potency [6] was “inactive” and the Potency [7] was “inactive”.

In the case of `COc1ccc(C(=O)O)c(O)c1OC`, the Potency [1] is reported as “inactive”, the Potency [8] is reported as “inactive” and the outcome [3] is reported as “inactive”. The activity change, negative = inhibition [4] was 7.29% (inactive), the max response [4, 17] was 8.57% and the max response [4, 18] was 18.5%. The Potency [5] was “inactive”, the Potency [6] was “inactive” and the Potency [7] was “inactive”.

For `NCC1OC(n2cnc3c(=O)[nH]c(N)nc32)C(O)C1O` (stereo not drawn), the Potency [8] was “inactive”, the outcome [3] was “inactive” and the activity change, negative = inhibition [4] was 2.55% (inactive). For the same compound, the max response [4, 17] was -3.82%, the max response [4, 18] was -2.83% and the Potency [5] was “inactive”. For the same compound, the Potency [6] was “inactive” and the Potency [7] was “inactive”.

For `COC(=O)c1c(OC)cc2c(c1C)Oc1c(Cl)c(OC(C)=O)c(Cl)c(C)c1C(=O)O2`, the Potency [1] was 15.8 µM (active), the Potency [2] was “inactive” and the Potency [8] was “inactive”. For the same compound, the outcome [3] was “inactive”, the activity change, negative = inhibition [4] was 5.48% (inactive) and the max response [4, 17] was 2.97%. The max response [4, 18] was 13%, the Potency [6] was “inactive” and the Potency [7] was “inactive”.

In the case of `CC(=O)OC1c2c(ccc3ccc(=O)oc23)OC(C)(C)C1OC(=O)CC(C)C` (stereo not drawn), the Potency [1] is reported as 20 µM (active), the Potency [2] is reported as “inactive” and the Potency [8] is reported as “inactive”. The outcome [3] was “inactive”, the Potency [4] was 25.1 µM (active) and the max response [4, 17] was -23.2%. The max response [4, 18] was -91.6%, the Potency [6] was “inactive” and the Potency [7] was “inactive”.

For `C=C[C@](C)(O)CCC1C(=C)CC(OC(C)=O)C2C(C)(C)CCCC12C` (stereo partly drawn), the Potency [1] was 2.51 µM (active), the Potency [2] was “inactive” and the Potency [8] was “inactive”. The activity change, negative = inhibition [4] was -0.933% (inactive), the max response [4, 17] was 1.16% and the max response [4, 18] was 0.207%. The Potency [6] was “inactive” and the Potency [7] was “inactive”.

With `COc1ccc2c(c1)OCC(Cc1ccc(OC)c(OC(C)=O)c1)C2=O` (stereo not drawn) the Potency [2] was “inactive”, the outcome [3] was “inactive” and the activity change, negative = inhibition [4] was 2.81% (inactive). For the same compound, the max response [4, 17] was 1.86%, the max response [4, 18] was -2.44% and the Potency [6] was “inactive”. For the same compound, the Potency [7] was “inactive”.

For `COc1cccc(-c2cncnc2NCc2ccc(OC)cc2OC)c1`, the Potency [9] was > 11.4 µM (inactive), the activity change, negative = inhibition [10] was -7.15% (inactive) and the Potency [11] was 3.98 µM (active). For the same compound, the activity change, negative = inhibition [12] was -10.1% (inactive), the activity, negative = inhibition [13] was -6.14% (inactive) and the Potency [14] was > 46 µM (inactive). The Potency [15] was > 46 µM (inactive), the Potency [16] was “inactive” and the Potency [1] was 0.501 µM (active). The Potency [2] was “inactive”, the Potency [8] was “inactive” and the outcome [3] was “inactive”. For the same compound, the activity change, negative = inhibition [4] was 7.71% (inactive), the max response [4, 17] was 3.12% and the max response [4, 18] was 8.96%. The Potency [6] was “inactive” and the Potency [7] was “inactive”.

In the case of `CC(=O)Oc1ccc2c(c1C(C)C)CCC1C(C)(C)CCC[C@@]21C` (stereo partly drawn), the Potency [2] is reported as “inactive”, the Potency [8] is reported as “inactive” and the activity change, negative = inhibition [4] is reported as 2.03% (inactive). The max response [4, 17] was 13.7%, the max response [4, 18] was 20.3% and the Potency [6] was “inactive”. The Potency [7] was “inactive”.
